The campaign covered roughly 5,500 compounds. About 2,000 (36%) were called active. Inconclusive results (about 18%) are left out. No stated cut-off is given here; in the data, active means normalized growth mostly below about 0.91 (no sharp cut-off); inconclusive means no clear call, values can overlap the other calls; inactive means mostly above about 0.92. The list shows a part of the results.
Assay: chemical genetic growth profiling, strain panel (AID 1159580);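 further: tested at 20 µM; growth read once vehicle control cultures reached saturation at 30 °C; 1 = growth at the plate median or of vehicle wells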
Settings: growth OD

Measured: normalized growth

CCC1(CC)C(=O)C=CNC1=O
inactive: S. cerevisiae deletion strains, locus YJR066W, strain TOR1, stronger effect = lower value 0.961 | S. cerevisiae deletion strains, locus YKL009W, strain mrt4, stronger effect = lower value 1 | S. cerevisiae deletion strains, locus YKL068W, stronger effect = lower value 1 | S. cerevisiae deletion strains, locus YKL085W, strain MDH1 (second series), stronger effect = lower value 1 | S. cerevisiae deletion strains, locus YKL085W, strain MDH1, stronger effect = lower value 1 | S. cerevisiae deletion strains, locus YKL160W, strain elf1, stronger effect = lower value 0.992 | S. cerevisiae deletion strains, locus YKL190W, strain CNB1, stronger effect = lower value 1 | S. cerevisiae deletion strains, locus YKR001C, strain vps1, stronger effect = lower value 0.983 | S. cerevisiae deletion strains, locus YKR026C, strain gcn3, stronger effect = lower value 0.97 | S. cerevisiae deletion strains, locus YKR091W, strain srl3, stronger effect = lower value 1 | S. cerevisiae deletion strains, locus YLL001W, strain dnm1, stronger effect = lower value 0.985 | S. cerevisiae deletion strains, locus YLL026W, stronger effect = lower value 0.99 | S. cerevisiae deletion strains, locus YLL041C, strain sdh2, stronger effect = lower value 0.985 | S. cerevisiae deletion strains, locus YLR027C, strain aat2, stronger effect = lower value 0.996 | S. cerevisiae deletion strains, locus YLR039C, strain RIC1, stronger effect = lower value 1.01 | S. cerevisiae deletion strains, locus YLR058C, strain SHM2, stronger effect = lower value 1.01 | S. cerevisiae deletion strains, locus YLR102C, strain apc9, stronger effect = lower value 1.01 | S. cerevisiae deletion strains, locus YLR113W, strain HOG1, stronger effect = lower value 0.988 | S. cerevisiae deletion strains, locus YLR221C, strain rsa3, stronger effect = lower value 1.01 | S. cerevisiae deletion strains, locus YLR258W, strain gsy2, stronger effect = lower value 1.01 | S. cerevisiae deletion strains, locus YLR262C, strain YPT6 (second series), stronger effect = lower value 1.02 | S. cerevisiae deletion strains, locus YLR262C, strain YPT6, stronger effect = lower value 1.01 | S. cerevisiae deletion strains, locus YLR268W, strain sec22, stronger effect = lower value 1.01 | S. cerevisiae deletion strains, locus YLR320W, strain mms22, stronger effect = lower value 1.02 | S. cerevisiae deletion strains, locus YLR330W, strain CHS5, stronger effect = lower value 1.01 | S. cerevisiae deletion strains, locus YLR342W, strain FKS1 (second series), stronger effect = lower value 1.06 | S. cerevisiae deletion strains, locus YLR342W, strain FKS1, stronger effect = lower value 1.01 | S. cerevisiae deletion strains, locus YLR357W, strain rsc2, stronger effect = lower value 1 | S. cerevisiae deletion strains, locus YLR370C, strain arc18, stronger effect = lower value 0.997 | S. cerevisiae deletion strains, locus YLR371W, strain rom2, stronger effect = lower value 1.01 | S. cerevisiae deletion strains, locus YLR384C, strain iki3, stronger effect = lower value 0.995 | S. cerevisiae deletion strains, locus YLR418C, strain cdc73, stronger effect = lower value 1.02 | S. cerevisiae deletion strains, locus YML016C, strain PPZ1, stronger effect = lower value 1 | S. cerevisiae deletion strains, locus YML032C, strain rad52, stronger effect = lower value 0.997 | S. cerevisiae deletion strains, locus YML120C, strain ndi1, stronger effect = lower value 0.994 | S. cerevisiae deletion strains, locus YML124C, strain tub3, stronger effect = lower value 1.01 | S. cerevisiae deletion strains, locus YMR058W, strain fet3, stronger effect = lower value 0.989 | S. cerevisiae deletion strains, locus YMR078C, strain ctf18, stronger effect = lower value 1.01 | S. cerevisiae deletion strains, locus YMR125W, strain sto1, stronger effect = lower value 0.973 | S. cerevisiae deletion strains, locus YMR129W, stronger effect = lower value 0.991 | S. cerevisiae deletion strains, locus YMR205C, strain PFK2, stronger effect = lower value 1.05 | S. cerevisiae deletion strains, locus YMR223W, strain ubp8, stronger effect = lower value 1.02 | S. cerevisiae deletion strains, locus YMR231W, strain pep5, stronger effect = lower value 0.998 | S. cerevisiae deletion strains, locus YMR263W, strain SAP30, stronger effect = lower value 0.995 | S. cerevisiae deletion strains, locus YMR307W, strain GAS1, stronger effect = lower value 1.01 | S. cerevisiae deletion strains, locus YNL067W, strain RPL9B, stronger effect = lower value 0.981 | S. cerevisiae deletion strains, locus YNL071W, strain lat1, stronger effect = lower value 0.994 | S. cerevisiae deletion strains, locus YNL128W, strain TEP1, stronger effect = lower value 1.03 | S. cerevisiae deletion strains, locus YNL183C, strain NPR1, stronger effect = lower value 0.958 | S. cerevisiae deletion strains, locus YNL209W, strain ssb2, stronger effect = lower value 1 | S. cerevisiae deletion strains, locus YNL233W, strain BNI4, stronger effect = lower value 0.978 | S. cerevisiae deletion strains, locus YNL248C, strain rpa49, stronger effect = lower value 0.96 | S. cerevisiae deletion strains, locus YNL250W, strain rad50, stronger effect = lower value 1.02 | S. cerevisiae deletion strains, locus YNL271C, strain bni1, stronger effect = lower value 1.01 | S. cerevisiae deletion strains, locus YNL298W, strain CLA4, stronger effect = lower value 1 | S. cerevisiae deletion strains, locus YNL307C, strain MCK1, stronger effect = lower value 1.02 | S. cerevisiae deletion strains, locus YNL322C, strain KRE1 (second series), stronger effect = lower value 0.992 | S. cerevisiae deletion strains, locus YNL322C, strain KRE1, stronger effect = lower value 0.999 | S. cerevisiae deletion strains, locus YNR049C, strain mso1, stronger effect = lower value 0.994 | S. cerevisiae deletion strains, locus YNR052C, strain pop2, stronger effect = lower value 1.01 | S. cerevisiae deletion strains, locus YOL006C, strain TOP1, stronger effect = lower value 0.966 | S. cerevisiae deletion strains, locus YOL012C, strain htz1 0.962 | S. cerevisiae deletion strains, locus YOL147C, strain pex11, stronger effect = lower value 1.01 | S. cerevisiae deletion strains, locus YOR001W, strain rrp6, stronger effect = lower value 0.971 | S. cerevisiae deletion strains, locus YOR061W, strain CKA2, stronger effect = lower value 1.01 | S. cerevisiae deletion strains, locus YOR069W, strain VPS5, stronger effect = lower value 1.01 | S. cerevisiae deletion strains, locus YOR070C, strain gyp1, stronger effect = lower value 1 | S. cerevisiae deletion strains, locus YOR080W, strain dia2, stronger effect = lower value 0.999 | S. cerevisiae deletion strains, locus YOR083W, strain WHI5, stronger effect = lower value 0.984 | S. cerevisiae deletion strains, locus YOR106W, strain vam3, stronger effect = lower value 1.01 | S. cerevisiae deletion strains, locus YOR136W, strain idh2, stronger effect = lower value 0.994 | S. cerevisiae deletion strains, locus YOR144C, strain elg1, stronger effect = lower value 1 | S. cerevisiae deletion strains, locus YOR184W, strain ser1, stronger effect = lower value 1.02 | S. cerevisiae deletion strains, locus YOR231W, strain MKK1, stronger effect = lower value 0.98 | S. cerevisiae deletion strains, locus YOR265W, strain rbl2, stronger effect = lower value 0.996 | S. cerevisiae deletion strains, locus YOR270C, strain vph1, stronger effect = lower value 0.994 | S. cerevisiae deletion strains, locus YOR290C, strain snf2, stronger effect = lower value 0.965 | S. cerevisiae deletion strains, locus YOR316C, strain cot1, stronger effect = lower value 1.01 | S. cerevisiae deletion strains, locus YPL051W, strain arl3, stronger effect = lower value 0.985 | S. cerevisiae deletion strains, locus YPL078C, strain atp4, stronger effect = lower value 0.968 | S. cerevisiae deletion strains, locus YPL106C, strain sse1, stronger effect = lower value 1 | S. cerevisiae deletion strains, locus YPL240C, strain hsp82, stronger effect = lower value 1.02 | S. cerevisiae deletion strains, locus YPL256C, strain CLN2, stronger effect = lower value 1.01 | S. cerevisiae deletion strains, locus YPR119W, strain clb2, stronger effect = lower value 1 | S. cerevisiae deletion strains, locus YPR141C, strain kar3, stronger effect = lower value 1 | S. cerevisiae deletion strains, locus YPR163C, strain tif3, stronger effect = lower value 1.01 | S. cerevisiae deletion strains, locus YPR167C, strain met16, stronger effect = lower value 1.01 | S. cerevisiae deletion strains, strain wtn01, stronger effect = lower value 1.02 | S. cerevisiae strains, strain wild type, stronger effect = lower value 0.996
